Several values for one entry are separate records, joined by “and”; a condition that tells them apart may be missing. Equal values may be shown once. About 840 (0.24%) of roughly 350,000 compounds were called active. The sample as a whole holds a higher share of actives than the screen did. A number with no mark means an inactive call. Rule as the data show it: active = inhibition above about 10%; inactive = the rest.
Target: Toxin B (Clostridioides difficile) (UniProt P18177)
Assay: TcdB glycohydrolase inhibitors, primary screen, biochemical, single point, plate reader (AID 652162)
Conditions: TcdB glycohydrolase enzymatic assay, at 9.99 µM, hits give high values

Toxin B (Clostridioides difficile), sequence (P18177 whole entry, looked up): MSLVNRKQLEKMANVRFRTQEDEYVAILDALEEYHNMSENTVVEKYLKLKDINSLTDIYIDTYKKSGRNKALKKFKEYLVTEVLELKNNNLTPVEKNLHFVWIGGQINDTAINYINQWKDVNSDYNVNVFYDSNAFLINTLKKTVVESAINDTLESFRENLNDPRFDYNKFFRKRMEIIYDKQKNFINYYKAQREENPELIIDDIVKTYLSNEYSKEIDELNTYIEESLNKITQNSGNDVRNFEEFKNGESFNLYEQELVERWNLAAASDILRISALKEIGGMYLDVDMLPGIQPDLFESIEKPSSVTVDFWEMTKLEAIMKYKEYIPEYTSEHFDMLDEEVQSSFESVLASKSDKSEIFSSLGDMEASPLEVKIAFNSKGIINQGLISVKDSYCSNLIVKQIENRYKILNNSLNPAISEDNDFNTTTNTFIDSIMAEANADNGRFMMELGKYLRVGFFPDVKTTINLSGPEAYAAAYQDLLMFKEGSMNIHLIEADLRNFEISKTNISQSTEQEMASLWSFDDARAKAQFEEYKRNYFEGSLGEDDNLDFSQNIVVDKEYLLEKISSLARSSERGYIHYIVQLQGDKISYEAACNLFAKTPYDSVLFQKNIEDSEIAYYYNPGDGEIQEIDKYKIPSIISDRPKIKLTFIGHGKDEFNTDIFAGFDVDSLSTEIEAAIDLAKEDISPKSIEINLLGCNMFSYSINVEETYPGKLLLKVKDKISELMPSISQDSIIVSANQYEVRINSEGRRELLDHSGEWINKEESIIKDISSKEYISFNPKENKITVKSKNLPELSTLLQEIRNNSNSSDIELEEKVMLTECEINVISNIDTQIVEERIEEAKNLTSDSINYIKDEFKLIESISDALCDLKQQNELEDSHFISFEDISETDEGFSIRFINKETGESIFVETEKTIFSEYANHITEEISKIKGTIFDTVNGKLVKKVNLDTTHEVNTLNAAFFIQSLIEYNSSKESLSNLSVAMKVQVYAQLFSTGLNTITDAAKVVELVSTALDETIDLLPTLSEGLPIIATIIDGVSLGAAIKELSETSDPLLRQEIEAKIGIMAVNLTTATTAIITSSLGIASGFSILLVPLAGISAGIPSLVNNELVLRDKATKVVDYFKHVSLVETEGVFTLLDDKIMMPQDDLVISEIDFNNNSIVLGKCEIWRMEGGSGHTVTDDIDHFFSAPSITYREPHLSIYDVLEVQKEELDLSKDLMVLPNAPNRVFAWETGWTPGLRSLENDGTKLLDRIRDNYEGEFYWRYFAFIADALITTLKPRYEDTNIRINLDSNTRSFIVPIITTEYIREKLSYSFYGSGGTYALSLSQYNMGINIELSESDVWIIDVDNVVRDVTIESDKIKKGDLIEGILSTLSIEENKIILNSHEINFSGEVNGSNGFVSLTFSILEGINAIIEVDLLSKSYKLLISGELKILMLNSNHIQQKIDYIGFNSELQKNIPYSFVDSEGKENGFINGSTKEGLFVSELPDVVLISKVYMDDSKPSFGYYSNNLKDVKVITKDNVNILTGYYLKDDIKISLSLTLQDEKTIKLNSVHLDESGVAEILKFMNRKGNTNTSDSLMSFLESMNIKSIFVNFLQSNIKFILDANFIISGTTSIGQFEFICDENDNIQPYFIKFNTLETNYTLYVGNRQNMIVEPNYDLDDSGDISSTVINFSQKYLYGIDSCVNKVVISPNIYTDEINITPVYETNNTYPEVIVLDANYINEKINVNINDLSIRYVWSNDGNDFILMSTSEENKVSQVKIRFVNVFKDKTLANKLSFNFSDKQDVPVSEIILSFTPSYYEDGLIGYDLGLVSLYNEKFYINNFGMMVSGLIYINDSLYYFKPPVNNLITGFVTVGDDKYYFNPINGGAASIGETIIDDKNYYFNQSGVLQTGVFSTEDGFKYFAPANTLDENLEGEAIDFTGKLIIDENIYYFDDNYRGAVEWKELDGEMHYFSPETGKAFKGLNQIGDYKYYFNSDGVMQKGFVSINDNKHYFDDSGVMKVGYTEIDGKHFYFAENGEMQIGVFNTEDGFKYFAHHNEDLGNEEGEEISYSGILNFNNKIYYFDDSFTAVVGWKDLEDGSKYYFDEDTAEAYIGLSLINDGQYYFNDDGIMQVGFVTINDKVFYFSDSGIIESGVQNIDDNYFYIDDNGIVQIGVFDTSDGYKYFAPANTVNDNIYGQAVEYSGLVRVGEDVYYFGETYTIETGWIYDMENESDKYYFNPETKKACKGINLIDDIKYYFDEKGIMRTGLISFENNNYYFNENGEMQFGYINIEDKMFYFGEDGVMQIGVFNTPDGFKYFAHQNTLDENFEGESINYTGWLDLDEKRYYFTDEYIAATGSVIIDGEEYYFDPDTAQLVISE

Row | SMILES | inhibition
1 | O=C(NC[C@H]1[C@@H](c2ccccc2)[C@H](CO)N1CC1CC1)c1cccnc1 | -2.13%
2 | C/C(=N\NC(=O)CSc1nc2ccccc2c(=O)n1-c1ccccc1C)c1cccs1 | 11.8% (active)
3 | COc1ccc(NC(=O)Nc2ccc3c(c2)C(=O)N([C@H](C)CO)C[C@H](C)[C@H](CN(C)C(=O)Nc2c(C)noc2C)OCCCC[C@@H](C)O3)cc1 | 0.188%
4 | CCC(=O)N1C[C@@H](C)[C@H](OC)CN(C)C(=O)c2ccc(NC(=O)COC)cc2OC[C@@H]1C | -0.964%
5 | CCCC#Cc1ccc([C@@H]2[C@@H](CO)N3C(=O)CN(C(=O)Nc4cccc(F)c4)C[C@H]23)cc1 | 0.796%
6 | COC1=C/C(=C/c2c(N)n3nc(CC(=O)N4CCOCC4)sc3nc2=O)C=CC1=O | 11.3% (active)
7 | COc1ccc2c3c(n(C)c2c1)[C@H](CO)N(C(C)=O)CC31CN(C(=O)c2cnccn2)C1 | 0.415%
8 | Nc1nnn(CC(=O)N/N=C/c2ccccc2)n1 | 1.05%
9 | C[C@H](CO)N1C[C@H](C)[C@@H](CN(C)C(=O)Nc2cccc3ccccc23)Oc2c(NS(=O)(=O)c3ccccc3)cccc2C1=O | -1.06%
10 | CCC(=O)N(C)C[C@@H]1Oc2ncc(C#Cc3cccnc3)cc2C(=O)N([C@@H](C)CO)C[C@@H]1C | 0.973%
11 | CN1C(=O)c2cc(NC(=O)c3ccccc3)ccc2OC[C@@H]2O[C@H](CC(=O)NCC3CC3)CC[C@@H]21 | 0.093%
12 | O=c1c([N+](=O)[O-])cccn1Cc1ccc(F)cc1Cl | 38.4% (active)
13 | N#C[C@H]1N[C@H](CO)[C@H]1c1ccc(-c2cccc(F)c2)cc1 | -1.58%
14 | C[C@@H]1CCCCO[C@@H](CN(C)C(=O)NC2CCCCC2)[C@@H](C)CN([C@H](C)CO)C(=O)c2cc(NC(=O)CCCCCC(=O)Nc3ccccc3N)ccc2O1 | 0.319%
15 | C/C=C/c1ccc([C@@H]2[C@@H](CO)N(C(=O)c3ccccc3)C23CN(C(C)=O)C3)cc1 | 1.41%
16 | O=C(C1CCOCC1)N1CC2(C1)[C@H](c1ccccc1)[C@H](CO)N2Cc1ccc(Cl)cc1 | -0.452%
17 | CCOc1ccc(C(CC(=O)O)NC(=O)C23CC4CC(CC(C4)C2)C3)cc1OC (configuration not stated) | 12.9% (active)
18 | CN(C)C(=O)c1ccc(-c2ccc([C@H]3[C@H](CO)N4CCCCN(S(C)(=O)=O)C[C@@H]34)cc2)cc1 | -1.71%
19 | COCC(=O)N1C[C@H]2[C@@H](c3ccccc31)[C@@H](CO)N2C(=O)NC(C)C | -0.399%
20 | O=C(COC(=O)c1cccc(Cl)c1)Nc1ccc2[nH]c(=O)[nH]c2c1 | -0.403%
21 | C/C(=N\NC(=O)COc1c(C)cccc1C)c1cccs1 | 0.614%
22 | CC(=O)N(C)C[C@@H]1Oc2cc(-c3cncnc3)ccc2S(=O)(=O)N([C@@H](C)CO)C[C@H]1C | -0.296%
23 | COCC(=O)Nc1ccc2c(c1)C(=O)N(C)[C@@H]1CC[C@H](CC(=O)NCCc3ccccc3)O[C@@H]1CO2 | -0.476%
24 | Cc1ccc(-c2ccc(=O)n(Cc3ccc(F)cc3Cl)n2)cc1 | 0.329%

Row | SMILES | inhibition
25 | O=C(C[n+]1ccccc1)N/N=C/c1ccc(O)cc1 | 11.1% (active)
26 | O=C(CCN1CCCCC1)N[C@H]1CC[C@H](CCNS(=O)(=O)c2ccc(F)cc2)O[C@@H]1CO | 0.554%
27 | O=C(c1cccc(F)c1)N1CC[C@@H]2[C@H](CO)Nc3ccc(-c4ccccc4)cc3[C@@H]21 | -1.25%
28 | CCC(CC)C(=O)N1CC(=O)Nc2ccc(Br)cc2C1c1ccccc1 (configuration not stated) | 3.15%
29 | COCC(=O)N(C)C[C@@H]1Oc2ncc(-c3ccccc3OC)cc2C(=O)N([C@@H](C)CO)C[C@@H]1C | -11.6%
30 | Cc1ccccc1S(=O)(=O)NCC[C@@H]1CC[C@H](NC(=O)C2CCCCC2)[C@@H](CO)O1 | 0.652%
31 | C[C@@H]1CN([C@H](C)CO)C(=O)c2cc(NC(=O)Nc3cccc4ccccc34)ccc2O[C@H]1CN(C)C(=O)Nc1ccccc1 | -0.695%
32 | O=C(C1CCC1)N1CC(=O)N2[C@H](CO)[C@H](c3ccc(C#CCc4ccccc4)cc3)[C@@H]2C1 | 0.603%
33 | O=C(C[C@@H]1C[C@@H]2c3cc(NS(=O)(=O)c4ccc(F)cc4)ccc3O[C@@H]2[C@H](CO)O1)NCc1cc(F)ccc1F | -0.254%
34 | O=C(C[C@@H]1C[C@@H]2c3cc(NC(=O)c4ccc5c(c4)OCO5)ccc3O[C@@H]2[C@@H](CO)O1)NCc1ccc(Cl)cc1 | 1.53%
35 | O=C(C[C@@H]1CC[C@@H]2[C@H](COC[C@H](O)CN2CC2CCOCC2)O1)NCC1CCCCC1 | 0.565%
36 | CCC1(CC)C(=O)C2=C3C1[C@H](C(=O)OC)C=C(C(=O)OC)C[C@H]3[C@H]1C(=O)N(Cc3ccccc3)C(=O)[C@H]1[C@H]2C (some centres not stated) | 0.94%
37 | O=C(COC(=O)c1cccnc1Cl)NC(=O)NC1CCCCC1 | 1.25%
38 | C[C@H](CO)N1C[C@H](C)[C@H](CN(C)Cc2ccc3c(c2)OCO3)OCCCC[C@H](C)Oc2ccc(NC(=O)c3ccccc3)cc2C1=O | -0.045%
39 | Nc1ccccc1-c1nc2ccncc2[nH]1 | 12.2% (active)
40 | CNC[C@H]1OCCCC[C@@H](C)Oc2ccc(NS(C)(=O)=O)cc2C(=O)N([C@@H](C)CO)C[C@H]1C | 0.355%
41 | O=C(C[C@H]1C[C@@H]2c3cc(NC(=O)c4ccc5c(c4)OCO5)ccc3O[C@@H]2[C@@H](CO)O1)NCc1cccnc1 | -0.896%
42 | O=C(NCC[C@H]1CC[C@@H](NS(=O)(=O)c2cccc(Cl)c2)[C@@H](CO)O1)c1cnccn1 | -2.69%
43 | Cc1ccc(NNC(=O)C2CCC2)cc1C | 58.9% (active)
44 | CC(C)NC(=O)N1C[C@@H]2[C@H](c3ccccc31)[C@@H](CO)N2Cc1ccc(Cl)cc1 | -0.718%
45 | CN1CCN(/N=C/c2ccc(C#N)cc2)CC1 | 0.047%
46 | O=C(NN=C1CCC(=NNC(=O)c2cccnc2)CC1)c1cccnc1 | 54% (active)
47 | C[C@H]1CN([C@@H](C)CO)C(=O)Cc2cc(NC(=O)Cn3cnnn3)ccc2O[C@H]1CN(C)CC1CC1 | 0.02%
48 | CC(C)NC(=O)N(C)C[C@@H]1Oc2ccc(NS(=O)(=O)c3ccccc3)cc2C(=O)N([C@@H](C)CO)C[C@H]1C | 1%

Row | SMILES | inhibition
49 | N#Cc1ccc(OCC(=O)NC(=O)NC2CCS(=O)(=O)C2)cc1 (configuration not stated) | -2.43%
50 | O=C(C[C@@H]1C[C@@H]2c3cc(NC(=O)C4CCOCC4)ccc3O[C@@H]2[C@H](CO)O1)NCc1ccncc1 | 0.039%
51 | Cc1cccc(S(=O)(=O)N2CCCCN3[C@@H](CO)[C@H](c4ccc(-c5cccnc5)cc4)[C@@H]3C2)c1 | 0.453%
52 | COCCNC(=O)[C@@H]1[C@@H](CO)[C@@H]2Cn3c(ccc(-c4ccccc4F)c3=O)[C@@H]2N1C(=O)C1CC1 | -1.01%
53 | O=C1C=CCCN1C(=O)/C=C/c1ccc(F)cc1 | 0.919%
54 | CO[C@@H]1CN(C)C(=O)c2cc(NC(=O)c3ccc4c(c3)OCO4)ccc2OC[C@H](C)N(CCC(F)(F)F)C[C@H]1C | 1.3%
55 | C[C@@H]1CN([C@H](C)CO)C(=O)c2cc(NS(C)(=O)=O)ccc2O[C@@H]1CN(C)S(C)(=O)=O | 0.537%
56 | COc1ccc2c3c([nH]c2c1)[C@@H](CO)N(C(=O)CC1CC1)CC31CCN(Cc2cccnc2)CC1 | 0.524%
57 | C[C@@H]1CN([C@H](C)CO)C(=O)c2cc(NC(=O)NC3CCCCC3)ccc2O[C@@H](C)CCCCO[C@H]1CN(C)C(=O)Nc1ccccc1 | 0.722%
58 | N#C[C@@H]1[C@H](c2ccccc2-c2cccc(F)c2)[C@@H](CO)N1C(=O)CN1CCOCC1 | -0.655%
59 | COCc1cn(CC[C@H]2CC[C@H](NC(=O)Nc3ccc4c(c3)OCO4)[C@@H](CO)O2)nn1 | 0.036%
60 | Cc1noc(C)c1NC(=O)N[C@@H]1CC[C@H](CC(=O)Nc2ccccc2)O[C@H]1CO | 2.14%
61 | COCC(=O)Nc1ccc2c(c1)[C@H]1C[C@H](CC(=O)NCc3ccc(OC)cc3)O[C@@H](CO)[C@H]1O2 | 1.91%
62 | C[C@H]1CN([C@@H](C)CO)C(=O)c2cc(C#Cc3ccccc3F)cnc2O[C@@H]1CN(C)C(=O)C1CC1 | -2.35%
63 | C[C@H](CO)N1C[C@H](C)[C@H](CN(C)S(=O)(=O)c2cccs2)Oc2ccc(NC(=O)Nc3ccccc3)cc2C1=O | -11.1%
64 | O=C(C[C@H]1CC[C@@H]2[C@H](COC[C@@H](O)CN2CC2CC2)O1)NCC1CC1 | -1.35%
65 | COc1ccc(C(C)NC(=O)C23CC4CC(CC(C4)C2)C3)cc1 (configuration not stated) | 0.441%
66 | CCOC(=O)CNC(=O)CSc1ncccc1-c1nc2ccccc2[nH]1 | -7.68%
67 | C[C@@H]1CCCCO[C@@H](CN(C)C(=O)NC2CCCCC2)[C@@H](C)CN([C@@H](C)CO)C(=O)c2cc(NC(=O)C3CCCCC3)ccc2O1 | 0.287%
68 | CCOc1ccc(C(CC(=O)O)n2cnnn2)cc1OC (configuration not stated) | 1.46%
69 | O=C(COc1ccc([N+](=O)[O-])cc1Cl)Nc1ccc2[nH]c(=O)[nH]c2c1 | 0.327%
70 | Cc1ccccc1-c1ccc(C2[C@@H]3CN(C(=O)C4CCCCC4)C[C@H]2N3)cc1 (some centres not stated) | -3.88% and 0.934%
71 | CN(C)c1ccc(-c2nnc(-c3cccnc3)o2)cc1 | 0.383%
72 | C[C@H](O)C#Cc1ccc([C@@H]2[C@@H](CO)N3CCCCN(C(=O)c4ccncc4)C[C@@H]23)cc1 | 0.304%

From PubChem BioAssay AID652162 (Broad Institute, 2013)
